Experimental data from PubChem BioAssay.

System: not listed separately
Experiment: small-molecule microarray binders of probe aLefty2, primary screen, biochemical, biotinylated probe, 635/667 nm fluorescence (AID 1094);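 further: score merges spot fluorescence near 667 nm with spot signal-to-noise ratio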
Conditions: higher = more signal

Compound | composite z-score
COCCOC(=O)N1C(=O)[C@@]2(c3cc(C#CC4=CCCCC4)ccc31)[C@H](c1ccccc1OCCO)N1[C@H](c3ccccc3)[C@H](c3ccccc3)OC(=O)[C@H]1[C@@H]2C(=O)NC[C@H](O)c1ccccc1 | -0.0671
CCCC[C@@H](O)C1=C(COc2ccccc2)C[C@H]2C(=O)N(Cc3ccccc3)C(=O)[C@H]2[C@H]1CO | -0.0907
O=C1OCCC/C=C\[C@H]2OC34C=CCN(c5ccc6ccccc6c5)C(=O)[C@H]3N(CCO)C(=O)[C@@H]4C12 (stereo not given in full) | -0.14
COC(=O)c1c(CC[C@@H](CO)NC(=O)N[C@@H](C)Cn2cc(-c3ccccn3)nn2)oc(C(C)=O)c1C(=O)OC | -0.115
CC(C)C[C@@H]1NC(=O)[C@@H]2C[C@H](C(=O)NCCCCCCN)[C@H](c3cccc(OCCO)c3)N2C1=O | 0.235
[N-]=[N+]=Nc1ccccc1C[C@@]1(C(=O)N2CCOCC2)N=C(c2ccc(OCCCO)cc2)O[C@@H]1c1ccccc1 | 0.0946
CCOC(=O)C[C@H]1[C@H](OC(=O)c2cc3ccccc3oc2=O)[C@@H](NC(=O)CC(C)C)c2cc(OCCCO)ccc2N1C(=O)c1ccc2ccccc2n1 | -0.0916
Cc1ccc(NN2C(C(O)c3c(F)cccc3Cl)C=CC3C(=O)N(C4CCCCC4)C(=O)C32)cc1 (stereo not given) | 0.184
O=C1O[C@@H](c2ccccc2)[C@@H](c2ccccc2)N2[C@@H](c3ccc(OCCO)cc3)[C@]3(C(=O)Nc4ccc(C#CC5=CCCCC5)cc43)[C@@H](C(=O)NC[C@H](O)c3ccccc3)[C@H]12 | -0.0696
CCCN1C(=O)[C@]2(Cc3ccccc31)N=C(c1ccc(OCCCO)cc1)O[C@@H]2c1ccccc1 | -0.0391
C[N+](C)(C)CCCCCCNC(=O)[C@@H]1C[C@@H]2C(=O)N3CCC[C@H]3C(=O)N2[C@@H]1c1ccc(O)cc1 | -0.0216
CCOC(=O)C[C@H]1[C@H](OC(=O)c2ccc(C(=O)c3ccccc3)cc2)[C@@H](NC(=O)CC(C)C)c2cc(OCCCO)ccc2N1C(=O)c1ccccc1 | 0.0769
CC1CC/C=C\[C@H]2OC34C=CCN(C(C)C)C(=O)[C@H]3N(CCO)C(=O)[C@@H]4C2C(=O)O1 (stereo not given in full) | -0.159
[N-]=[N+]=Nc1ccccc1C[C@]1(C(=O)N2CCOCC2)COC(c2ccc(OCCCO)cc2)=N1 | 0.0446
CCCCCCc1nc(Cc2cc(OC)c(OC)c(OC)c2)cc2c1[Si](C(C)C)(C(C)C)OC2 | -0.0985

System: Noggin (protein binding on small-molecule microarray)
Experiment: Noggin binders on small-molecule microarray, primary screen, biochemical, 635/667 nm fluorescence (AID 1095);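 further: score merges 667 nm feature fluorescence with signal to noise over triplicate slides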
Conditions: 635 nm fluorescence, higher = more signal

Compound | composite z-score
CO[C@H]1O[C@H](CO)[C@@H](OC(=O)Nc2ccc3c(c2)OCO3)[C@H](OC(=O)Nc2ccc3c(c2)OCO3)[C@@H]1OC(=O)Nc1ccc2c(c1)OCO2 | 0.643
CCCC1(C(=O)OC)C=C2C(=C(C)C(=O)C2C)CN1 (stereo not given) | -0.0743
CO[C@H]1O[C@H](CO)[C@@H](OC(=O)Nc2ccccc2)[C@H](OC(=O)c2cc3ccccc3[nH]2)[C@H]1OC(=O)c1cc2ccccc2[nH]1 | 0.248
O=C1O[C@H](c2ccccc2)[C@H](c2ccccc2)N2[C@H]1[C@@H](C(=O)O)[C@]1(C(=O)Nc3ccc(C#CCCO)cc31)[C@H]2c1ccccc1OCCO | 0.55
CCCCC[C@H]1OC[C@@]23C=C(Br)[C@@H](CC12)[C@@]1(CO1)C3=O (stereo not given in full) | 0.483
CCCCN1CC=CC23O[C@@H]4/C=C\CCC(C)OC(=O)C4[C@H]2C(=O)N(CCCO)[C@@H]3C1=O (stereo not given in full) | -0.908
CC[C@@H]1C=C(C(=O)O)[C@H](c2ccc(C#N)cc2)N1S(=O)(=O)c1ccc(C)cc1 | -0.911
O=C1[C@H]2C=C(I)[C@H](C[C@@H]2OCCOCCO)[C@@]12CO2 | 0.513
COCCOC(=O)N1C(=O)[C@@]2(c3cc(C#CC4=CCCCC4)ccc31)[C@H](C(=O)Nc1nc3ccccc3s1)[C@H]1C(=O)O[C@H](c3ccccc3)[C@H](c3ccccc3)N1[C@@H]2c1ccc(O)cc1 | 1.21
COc1ccc([C@H]2OC[C@@H]3C[C@H](Cc4ccccc4)C(=O)N32)cc1 | 0.614
NC(=O)NCC#Cc1ccc2c(c1)[C@]1(C(=O)N2)[C@H](c2ccccc2OCCO)N2[C@H](c3ccccc3)[C@H](c3ccccc3)OC(=O)[C@H]2[C@@H]1C(=O)O | 0.192
CC1CC/C=C\[C@H]2OC34C=CCN(c5ccc(Cl)cc5)C(=O)[C@H]3N(C(C)CO)C(=O)[C@]4(C)C2C(=O)O1 (stereo not given in full) | -0.603
CCOC(=O)C1=C[C@@H](C(C)C)N(S(=O)(=O)c2ccc(C)cc2)[C@H]1c1ccc(C(F)(F)F)cc1 | 0.745
OCCCC1=CC(c2ccc(CN3CCCC3)cc2)N(Cc2cc3c(cc2Br)OCO3)CC1 (stereo not given) | 0.386
CCCCCCCCCC(O)C1C=CC2C(=O)N(c3ccccc3)C(=O)C2N1Nc1cc(OC)c(OC)c(OC)c1 (stereo not given) | -0.344
COCCCNC(=O)[C@@]1(CCC(=O)OC(C)(C)C)N=C(c2ccc(OCCCO)cc2)O[C@H]1c1ccccc1N=[N+]=[N-] | -0.0445
COc1cc(OC)c(C(O)C2C=CC3C(=O)N(Cc4ccccc4)C(=O)C3N2n2cnnc2)cc1Br (stereo not given) | 0.404
C[N+](C)(C)CCCC[C@@H]1NC(=O)[C@@H]2C[C@H](C(=O)NCCCCCCN)[C@H](c3cccc(OCCO)c3)N2C1=O | 0.47

Compound | composite z-score
O=C1C2C=CC(C(O)C3CC=CCC3)N(Nc3ccccc3)C2C(=O)N1c1ccccc1 (stereo not given) | -0.146
C=CCNC(=O)[C@H]1[C@@H]2C(=O)O[C@@H](c3ccccc3)[C@@H](c3ccccc3)N2[C@@H](c2ccccc2OCCO)[C@]12C(=O)N(C(=O)OCCOC)c1ccc(C#CC3(O)CCCCCC3)cc12 | 0.592
COCCOC(=O)N1C(=O)[C@@]2(c3cc(C#CC4=CCCCC4)ccc31)[C@H](c1ccccc1OCCO)N1[C@H](c3ccccc3)[C@H](c3ccccc3)OC(=O)[C@H]1[C@@H]2C(=O)NC[C@H](O)c1ccccc1 | 1.45
CCCC[C@@H](O)C1=C(COc2ccccc2)C[C@H]2C(=O)N(Cc3ccccc3)C(=O)[C@H]2[C@H]1CO | 0.517
O=C1OCCC/C=C\[C@H]2OC34C=CCN(c5ccc6ccccc6c5)C(=O)[C@H]3N(CCO)C(=O)[C@@H]4C12 (stereo not given in full) | -1.79
COC(=O)c1c(CC[C@@H](CO)NC(=O)N[C@@H](C)Cn2cc(-c3ccccn3)nn2)oc(C(C)=O)c1C(=O)OC | 1.43
CC(C)C[C@@H]1NC(=O)[C@@H]2C[C@H](C(=O)NCCCCCCN)[C@H](c3cccc(OCCO)c3)N2C1=O | 0.993
[N-]=[N+]=Nc1ccccc1C[C@@]1(C(=O)N2CCOCC2)N=C(c2ccc(OCCCO)cc2)O[C@@H]1c1ccccc1 | 0.955
CCOC(=O)C[C@H]1[C@H](OC(=O)c2cc3ccccc3oc2=O)[C@@H](NC(=O)CC(C)C)c2cc(OCCCO)ccc2N1C(=O)c1ccc2ccccc2n1 | 0.746
Cc1ccc(NN2C(C(O)c3c(F)cccc3Cl)C=CC3C(=O)N(C4CCCCC4)C(=O)C32)cc1 (stereo not given) | -0.203
O=C1O[C@@H](c2ccccc2)[C@@H](c2ccccc2)N2[C@@H](c3ccc(OCCO)cc3)[C@]3(C(=O)Nc4ccc(C#CC5=CCCCC5)cc43)[C@@H](C(=O)NC[C@H](O)c3ccccc3)[C@H]12 | 1.51
CCCN1C(=O)[C@]2(Cc3ccccc31)N=C(c1ccc(OCCCO)cc1)O[C@@H]2c1ccccc1 | 1.66
C[N+](C)(C)CCCCCCNC(=O)[C@@H]1C[C@@H]2C(=O)N3CCC[C@H]3C(=O)N2[C@@H]1c1ccc(O)cc1 | 1.4
CCOC(=O)C[C@H]1[C@H](OC(=O)c2ccc(C(=O)c3ccccc3)cc2)[C@@H](NC(=O)CC(C)C)c2cc(OCCCO)ccc2N1C(=O)c1ccccc1 | 0.937
CC1CC/C=C\[C@H]2OC34C=CCN(C(C)C)C(=O)[C@H]3N(CCO)C(=O)[C@@H]4C2C(=O)O1 (stereo not given in full) | -1.87
[N-]=[N+]=Nc1ccccc1C[C@]1(C(=O)N2CCOCC2)COC(c2ccc(OCCCO)cc2)=N1 | 0.182
CCCCCCc1nc(Cc2cc(OC)c(OC)c(OC)c2)cc2c1[Si](C(C)C)(C(C)C)OC2 | 0.158
